Assay results: PubChem BioAssay AID1159580 (chemical genetic matrix, 2015)
“And” between values parts separate entries of the source, which are not always exact repeats. Equal values may be shown once. Out of some 5,500 compounds screened, about 2,000 (36%) were called active. Roughly 18% stayed inconclusive and do not appear here. No stated cut-off is given here; in the data, active means normalized growth mostly below about 0.91 (no sharp cut-off); inconclusive means no clear call, values can overlap the other calls; inactive means mostly above about 0.92. Some of the results follow.

Assay: chemical genetic growth profiling, strain panel (AID 1159580);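 further: tested at 20 µM; growth read once vehicle control cultures reached saturation at 30 °C; 1 = growth at the plate median or of vehicle wells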
Settings: growth OD

Measured: normalized growth

CC1=C(/C=C/C(C)=C/C=C/C(C)=C/C(=O)O)C(C)(C)CCC1
inactive: S. cerevisiae deletion strains, locus YJR075W, strain HOC1, stronger effect = lower value 1.01 | S. cerevisiae deletion strains, locus YKL009W, strain mrt4, stronger effect = lower value 0.992 | S. cerevisiae deletion strains, locus YKL068W, stronger effect = lower value 1.02 | S. cerevisiae deletion strains, locus YKL085W, strain MDH1 (second series), stronger effect = lower value 1.02 | S. cerevisiae deletion strains, locus YKL085W, strain MDH1, stronger effect = lower value 1.02 | S. cerevisiae deletion strains, locus YKL160W, strain elf1, stronger effect = lower value 0.93 | S. cerevisiae deletion strains, locus YKL190W, strain CNB1, stronger effect = lower value 1.01 | S. cerevisiae deletion strains, locus YKR001C, strain vps1, stronger effect = lower value 1.02 | S. cerevisiae deletion strains, locus YKR026C, strain gcn3, stronger effect = lower value 1.01 | S. cerevisiae deletion strains, locus YKR091W, strain srl3, stronger effect = lower value 1.01 | S. cerevisiae deletion strains, locus YLL001W, strain dnm1, stronger effect = lower value 0.963 | S. cerevisiae deletion strains, locus YLL026W, stronger effect = lower value 0.996 | S. cerevisiae deletion strains, locus YLL041C, strain sdh2, stronger effect = lower value 1.02 | S. cerevisiae deletion strains, locus YLR027C, strain aat2, stronger effect = lower value 0.966 | S. cerevisiae deletion strains, locus YLR039C, strain RIC1, stronger effect = lower value 0.945 | S. cerevisiae deletion strains, locus YLR058C, strain SHM2, stronger effect = lower value 1.01 | S. cerevisiae deletion strains, locus YLR102C, strain apc9, stronger effect = lower value 1.04 | S. cerevisiae deletion strains, locus YLR113W, strain HOG1, stronger effect = lower value 0.978 | S. cerevisiae deletion strains, locus YLR221C, strain rsa3, stronger effect = lower value 0.982 | S. cerevisiae deletion strains, locus YLR258W, strain gsy2, stronger effect = lower value 0.972 | S. cerevisiae deletion strains, locus YLR262C, strain YPT6, stronger effect = lower value 0.93 | S. cerevisiae deletion strains, locus YLR268W, strain sec22, stronger effect = lower value 1 | S. cerevisiae deletion strains, locus YLR320W, strain mms22, stronger effect = lower value 0.935 | S. cerevisiae deletion strains, locus YLR330W, strain CHS5, stronger effect = lower value 1.01 | S. cerevisiae deletion strains, locus YLR342W, strain FKS1 (second series), stronger effect = lower value 1.02 | S. cerevisiae deletion strains, locus YLR342W, strain FKS1, stronger effect = lower value 0.922 | S. cerevisiae deletion strains, locus YLR357W, strain rsc2, stronger effect = lower value 0.94 | S. cerevisiae deletion strains, locus YLR370C, strain arc18, stronger effect = lower value 0.989 | S. cerevisiae deletion strains, locus YLR371W, strain rom2, stronger effect = lower value 1.03 | S. cerevisiae deletion strains, locus YLR384C, strain iki3, stronger effect = lower value 0.995 | S. cerevisiae deletion strains, locus YLR418C, strain cdc73, stronger effect = lower value 1.05 | S. cerevisiae deletion strains, locus YML016C, strain PPZ1, stronger effect = lower value 1.01 | S. cerevisiae deletion strains, locus YML032C, strain rad52, stronger effect = lower value 1.03 | S. cerevisiae deletion strains, locus YML120C, strain ndi1, stronger effect = lower value 1.01 | S. cerevisiae deletion strains, locus YML124C, strain tub3, stronger effect = lower value 1.03 | S. cerevisiae deletion strains, locus YMR058W, strain fet3, stronger effect = lower value 0.948 | S. cerevisiae deletion strains, locus YMR078C, strain ctf18, stronger effect = lower value 1.04 | S. cerevisiae deletion strains, locus YMR125W, strain sto1, stronger effect = lower value 1 | S. cerevisiae deletion strains, locus YMR129W, stronger effect = lower value 1 | S. cerevisiae deletion strains, locus YMR205C, strain PFK2, stronger effect = lower value 0.965 | S. cerevisiae deletion strains, locus YMR223W, strain ubp8, stronger effect = lower value 1.02 | S. cerevisiae deletion strains, locus YMR231W, strain pep5, stronger effect = lower value 1.01 | S. cerevisiae deletion strains, locus YMR263W, strain SAP30, stronger effect = lower value 1 and 0.999 | S. cerevisiae deletion strains, locus YMR307W, strain GAS1, stronger effect = lower value 1.02 | S. cerevisiae deletion strains, locus YNL067W, strain RPL9B, stronger effect = lower value 1 | S. cerevisiae deletion strains, locus YNL071W, strain lat1, stronger effect = lower value 0.957 | S. cerevisiae deletion strains, locus YNL128W, strain TEP1, stronger effect = lower value 1.02 | S. cerevisiae deletion strains, locus YNL153C, strain GIM3, stronger effect = lower value 1.01 | S. cerevisiae deletion strains, locus YNL175C, strain NOP13, stronger effect = lower value 1.05 | S. cerevisiae deletion strains, locus YNL183C, strain NPR1, stronger effect = lower value 0.905 | S. cerevisiae deletion strains, locus YNL197C, strain WHI3, stronger effect = lower value 1.04 | S. cerevisiae deletion strains, locus YNL209W, strain ssb2, stronger effect = lower value 0.973 | S. cerevisiae deletion strains, locus YNL224C, strain SQS1, stronger effect = lower value 1.03 | S. cerevisiae deletion strains, locus YNL233W, strain BNI4, stronger effect = lower value 1.01 | S. cerevisiae deletion strains, locus YNL248C, strain rpa49, stronger effect = lower value 0.955 | S. cerevisiae deletion strains, locus YNL250W, strain rad50, stronger effect = lower value 1.03 | S. cerevisiae deletion strains, locus YNL271C, strain bni1, stronger effect = lower value 1.03 | S. cerevisiae deletion strains, locus YNL298W, strain CLA4, stronger effect = lower value 1.03 | S. cerevisiae deletion strains, locus YNL307C, strain MCK1, stronger effect = lower value 1.01 | S. cerevisiae deletion strains, locus YNL322C, strain KRE1 (second series), stronger effect = lower value 0.989 | S. cerevisiae deletion strains, locus YNL322C, strain KRE1, stronger effect = lower value 1.01 and 1 | S. cerevisiae deletion strains, locus YNR049C, strain mso1, stronger effect = lower value 1.01 | S. cerevisiae deletion strains, locus YNR052C, strain pop2, stronger effect = lower value 1.04 | S. cerevisiae deletion strains, locus YOL006C, strain TOP1, stronger effect = lower value 1.04 | S. cerevisiae deletion strains, locus YOL012C, strain htz1 1.82 | S. cerevisiae deletion strains, locus YOL147C, strain pex11, stronger effect = lower value 1.03 | S. cerevisiae deletion strains, locus YOR001W, strain rrp6, stronger effect = lower value 0.978 | S. cerevisiae deletion strains, locus YOR061W, strain CKA2, stronger effect = lower value 1.01 | S. cerevisiae deletion strains, locus YOR069W, strain VPS5, stronger effect = lower value 1.01 | S. cerevisiae deletion strains, locus YOR070C, strain gyp1, stronger effect = lower value 0.975 | S. cerevisiae deletion strains, locus YOR080W, strain dia2, stronger effect = lower value 0.999 | S. cerevisiae deletion strains, locus YOR083W, strain WHI5 (second series), stronger effect = lower value 1.02 | S. cerevisiae deletion strains, locus YOR106W, strain vam3, stronger effect = lower value 0.935 | S. cerevisiae deletion strains, locus YOR136W, strain idh2, stronger effect = lower value 1.04 | S. cerevisiae deletion strains, locus YOR144C, strain elg1, stronger effect = lower value 1.04 | S. cerevisiae deletion strains, locus YOR184W, strain ser1, stronger effect = lower value 1.03 | S. cerevisiae deletion strains, locus YOR231W, strain MKK1, stronger effect = lower value 0.992 | S. cerevisiae deletion strains, locus YOR265W, strain rbl2, stronger effect = lower value 1.01 | S. cerevisiae deletion strains, locus YOR270C, strain vph1, stronger effect = lower value 0.926 | S. cerevisiae deletion strains, locus YOR290C, strain snf2, stronger effect = lower value 0.952 | S. cerevisiae deletion strains, locus YOR316C, strain cot1, stronger effect = lower value 1.02 | S. cerevisiae deletion strains, locus YPL051W, strain arl3, stronger effect = lower value 0.932 | S. cerevisiae deletion strains, locus YPL055C, strain LGE1, stronger effect = lower value 1.01 and 0.999 | S. cerevisiae deletion strains, locus YPL078C, strain atp4, stronger effect = lower value 0.943 | S. cerevisiae deletion strains, locus YPL106C, strain sse1, stronger effect = lower value 0.987 | S. cerevisiae deletion strains, locus YPL240C, strain hsp82, stronger effect = lower value 0.992 | S. cerevisiae deletion strains, locus YPL241C, strain CIN2, stronger effect = lower value 1.01 | S. cerevisiae deletion strains, locus YPL256C, strain CLN2, stronger effect = lower value 1.04 | S. cerevisiae deletion strains, locus YPR119W, strain clb2, stronger effect = lower value 1.03 | S. cerevisiae deletion strains, locus YPR141C, strain kar3, stronger effect = lower value 1.05 | S. cerevisiae deletion strains, locus YPR163C, strain tif3, stronger effect = lower value 1.04 | S. cerevisiae deletion strains, locus YPR167C, strain met16, stronger effect = lower value 1.03 | S. cerevisiae deletion strains, strain wtn01, stronger effect = lower value 1.04 | S. cerevisiae strains, strain wild type, stronger effect = lower value 1
active: S. cerevisiae deletion strains, locus YLR262C, strain YPT6 (second series), stronger effect = lower value 0.827 | S. cerevisiae deletion strains, locus YOR083W, strain WHI5, stronger effect = lower value 0.883
